Measurements taken from publication PMC10726135, “HNF4α isoforms regulate the circadian balance between carbohydrate and lipid metabolism in the liver”.
In all, about 18,000 sequences were measured (“log2 normalized intensity”: median about 0.39, highest 2% from about 6.6 on). This excerpt belongs to a sample that is enriched for the highest values.

Biological target: T1, HNF4alpha2 (COS-7 nuclear extract) (Homo sapiens, UniProt P41235 1-474)
T1 sequence: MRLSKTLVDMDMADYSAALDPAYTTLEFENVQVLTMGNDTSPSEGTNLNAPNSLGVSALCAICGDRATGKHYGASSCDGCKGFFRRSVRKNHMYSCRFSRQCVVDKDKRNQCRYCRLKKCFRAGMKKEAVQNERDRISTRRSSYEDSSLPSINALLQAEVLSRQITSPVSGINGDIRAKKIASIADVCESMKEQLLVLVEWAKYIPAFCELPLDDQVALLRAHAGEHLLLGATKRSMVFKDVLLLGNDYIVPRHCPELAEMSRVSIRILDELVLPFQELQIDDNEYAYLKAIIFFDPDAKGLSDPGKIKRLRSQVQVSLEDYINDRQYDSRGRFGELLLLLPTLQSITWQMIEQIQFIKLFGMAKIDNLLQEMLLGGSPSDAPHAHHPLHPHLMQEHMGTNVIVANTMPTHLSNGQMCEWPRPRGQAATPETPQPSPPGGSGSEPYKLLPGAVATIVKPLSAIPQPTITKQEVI
Assay: protein-binding microarray; COS-7 nuclear extract on double-stranded Agilent 4x180k PBM; binding buffer, salt, pH and temperature not given in the material; high values mean tight binding
Settings: chain copies: 2; label: 3' end of strand 1 on the slide; dsDNA, one strand shown
Outline: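 Nuclear extracts came from COS-7 cells transiently transfected by CaPO4 with a human HNF4α isoform expression vector. They were applied to a custom Agilent SurePrint G3 4x180k array of ~60-nt oligonucleotides, made double-stranded, with ~44,000 test sequences spotted in quadruplicate. Bound HNF4α was imaged at 2-µm resolution on an Agilent G2565CA scanner. Binding signal was taken as background-corrected, normalized gProcessedSignal from Agilent software.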

Sequence | binding signal
AAAGCCTAGGCTCCAGGGCACTGCCCTTTGGCCTAGGGAGATTAGAGTATCGGTCGA | 3 log2 normalized intensity
CCCCTAAAGGAGGCAAGGTCCAAACTTCTCGCCTAGGGAGATTAGAGTATCGGTCGA | 1.7 log2 normalized intensity
CAGTTTTTGTTTGCACCTCACAGGAAGAACGCCTAGGGAGATTAGAGTATCGGTCGA | 1.15 log2 normalized intensity
TGTCCAGCACACCTTTTTTTCATGCAAATTGCCTAGGGAGATTAGAGTATCGGTCGA | 0.631 log2 normalized intensity
GTCAAAACTTTGTTTGAGTTCCAAAGTCCAGCCTAGGGAGATTAGAGTATCGGTCGA | 6.99 log2 normalized intensity
TCTGCAAACACCCCTCCCCCACACAGACAAGCCTAGGGAGATTAGAGTATCGGTCGA | 5.01 log2 normalized intensity
ATCTCCCAGTTCTTTTGACCTTTGCCTCATGCCTAGGGAGATTAGAGTATCGGTCGA | 7.95 log2 normalized intensity
TCCAGTGGACATTGGCCCTTTGACCTTTAAGCCTAGGGAGATTAGAGTATCGGTCGA | 7.47 log2 normalized intensity
ATTGGGTCCACACATTCCTAGACCTTTGACGCCTAGGGAGATTAGAGTATCGGTCGA | 3.26 log2 normalized intensity
GACTCCAGTGATCTTATCGCCTAGTACTCCGCCTAGGGAGATTAGAGTATCGGTCGA | -0.841 log2 normalized intensity
TAACTTACAGTGCACTTTGACCGCTCATTTGCCTAGGGAGATTAGAGTATCGGTCGA | 5.83 log2 normalized intensity
TAACAGGATTTTTGCTGAAGACAGGCCAGGGCCTAGGGAGATTAGAGTATCGGTCGA | -0.417 log2 normalized intensity
GACTCAGAAAAATATGTGGACTTCAAAGGTGCCTAGGGAGATTAGAGTATCGGTCGA | 1.29 log2 normalized intensity
ATTAACTAACCTTTGAACCAGATGGCCCTCGCCTAGGGAGATTAGAGTATCGGTCGA | 3.62 log2 normalized intensity
TTTAAAAACTTATCTTGTGACCTTTGACTCGCCTAGGGAGATTAGAGTATCGGTCGA | 8.33 log2 normalized intensity
AGTCCTGACCTTGGACTCTGCCCTTGGCCTGCCTAGGGAGATTAGAGTATCGGTCGA | 5.81 log2 normalized intensity
GGCCAGGTGGGCTGCTCCCAGTGCCCTTTGGCCTAGGGAGATTAGAGTATCGGTCGA | 3.73 log2 normalized intensity
CAAATGAATAATCCCCTCCTGGACTTTGGTGCCTAGGGAGATTAGAGTATCGGTCGA | 4.73 log2 normalized intensity
TCTGAAAAAAGCTATCATTTGTCACTTGGAGCCTAGGGAGATTAGAGTATCGGTCGA | 1.38 log2 normalized intensity
AGTATATTGGCTTGGCTGTGTCCCTTGACCGCCTAGGGAGATTAGAGTATCGGTCGA | 3.04 log2 normalized intensity
GAGAAGTTGCTCTTTACACCATTGCAAGGAGCCTAGGGAGATTAGAGTATCGGTCGA | -0.941 log2 normalized intensity

Sequence | binding signal
CTATTTCTGACCTTTGCACCAGAGATAATAGCCTAGGGAGATTAGAGTATCGGTCGA | 5.8 log2 normalized intensity
GTGCCCTCATAAGAGACTTTGCCCTTTTTTGCCTAGGGAGATTAGAGTATCGGTCGA | 5.63 log2 normalized intensity
TCTGCAAGGCAACTGACCTTTGGATCTGGGGCCTAGGGAGATTAGAGTATCGGTCGA | 7.21 log2 normalized intensity
ATTGGAAGCTCTTTCCCTCCACCAAGTTTCGCCTAGGGAGATTAGAGTATCGGTCGA | 0.191 log2 normalized intensity
ATGTGACCTTTTGGACCACAGAGTGACCTGGCCTAGGGAGATTAGAGTATCGGTCGA | 5.16 log2 normalized intensity
GCGGCTTCAGAGGCCAGCAGTGCTTTTCCCGCCTAGGGAGATTAGAGTATCGGTCGA | -0.963 log2 normalized intensity
GCCTCTTTATCTCCTCCCCTTGAGACTTTAGCCTAGGGAGATTAGAGTATCGGTCGA | 2.85 log2 normalized intensity
TCTGATCCCAATTTATCTTTCCAGATTGTTGCCTAGGGAGATTAGAGTATCGGTCGA | 0.501 log2 normalized intensity
TCAGAAACAGGAATTCAAAGGTGCAAAGGTGCCTAGGGAGATTAGAGTATCGGTCGA | 2.06 log2 normalized intensity
TGGACTTTGGAATTAAGGAGATTTGGCTTTGCCTAGGGAGATTAGAGTATCGGTCGA | 4.84 log2 normalized intensity
CCTGTTTGACCTTCGAACCCTTGCCATTTAGCCTAGGGAGATTAGAGTATCGGTCGA | 7.04 log2 normalized intensity
TTGAACACCACAAGTTTGAACTGCACAGGCGCCTAGGGAGATTAGAGTATCGGTCGA | -0.333 log2 normalized intensity
GCTGTGCCGAGCCTGCAGGTGAATGGAAACGCCTAGGGAGATTAGAGTATCGGTCGA | -0.549 log2 normalized intensity
GGGCACCGCCTCCACACCCCAGCCTGCCCTGCCTAGGGAGATTAGAGTATCGGTCGA | 3.1 log2 normalized intensity
TTGGTCTGCTGAGTCTCATGATTAGATTGAGCCTAGGGAGATTAGAGTATCGGTCGA | 0.746 log2 normalized intensity
GGACTTGATCCAGGGCAAAGGTCATAATTTGCCTAGGGAGATTAGAGTATCGGTCGA | 6.98 log2 normalized intensity
AGGGAGGGGAGAGGGGGTTAAAGGTTATTTGCCTAGGGAGATTAGAGTATCGGTCGA | 4.97 log2 normalized intensity
CTGTACACTTACAAGTGTACAAAGGTCACTGCCTAGGGAGATTAGAGTATCGGTCGA | 7.61 log2 normalized intensity
CTATTAGGTCTTTGAAGTTGTCTTATCACCGCCTAGGGAGATTAGAGTATCGGTCGA | 1.34 log2 normalized intensity
AGAGCCTAGTTCATTGCAATTACTCAATAAGCCTAGGGAGATTAGAGTATCGGTCGA | -0.91 log2 normalized intensity
TCCAAAAGGGCAGCAGTAACCCCCCAGGAGGCCTAGGGAGATTAGAGTATCGGTCGA | 3.7 log2 normalized intensity
